# Measurements: PubChem BioAssay AID720504 (National Center for Advancing Translational Sciences (NCATS), 2013)
# Among all 360,000 compounds or so, about 10,000 (2.8%) were called active. Roughly 4% stayed inconclusive and do not appear here. Calls follow the shape of the dose curve; as a rule, active = well fitted inhibition curve with a large enough effect; inconclusive = small, poorly fitted or top-dose-only effect; inactive = flat fitted curve, though single readings scatter. The sample as a whole holds a higher share of actives than the screen did.
# Biological target: Serine/threonine-protein kinase PLK1 (Homo sapiens) (UniProt P53350)
# Sequence (P53350 whole entry, looked up, the tested form may be a part): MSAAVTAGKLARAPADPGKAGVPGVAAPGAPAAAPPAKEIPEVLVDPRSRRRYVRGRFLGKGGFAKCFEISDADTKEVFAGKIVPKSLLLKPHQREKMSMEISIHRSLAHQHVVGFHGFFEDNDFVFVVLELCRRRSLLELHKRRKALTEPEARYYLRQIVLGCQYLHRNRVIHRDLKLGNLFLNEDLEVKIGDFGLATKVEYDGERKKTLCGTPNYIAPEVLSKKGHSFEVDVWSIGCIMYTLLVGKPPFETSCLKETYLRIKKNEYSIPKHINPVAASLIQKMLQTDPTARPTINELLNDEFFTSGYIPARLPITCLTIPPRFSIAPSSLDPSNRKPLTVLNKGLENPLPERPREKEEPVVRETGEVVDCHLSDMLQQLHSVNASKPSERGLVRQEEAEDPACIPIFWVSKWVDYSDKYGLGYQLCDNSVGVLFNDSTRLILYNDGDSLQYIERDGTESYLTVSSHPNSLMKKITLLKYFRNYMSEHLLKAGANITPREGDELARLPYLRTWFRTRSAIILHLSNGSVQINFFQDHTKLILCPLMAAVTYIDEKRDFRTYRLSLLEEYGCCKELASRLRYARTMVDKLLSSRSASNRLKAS
# Assay: qHTS for Inhibitors of PLK1-PDB (polo-like kinase 1 - polo-box domain): Primary Screen; also: nearly all actives have a fitted effect of over 65% in size; as to max response, negative = inhibition: series mostly up to about 57 µM
# Conditions: Plk1 PBD binding of FITC phosphopeptide, fluorescence polarization
# % is scaled to controls: 0 for no effect and ±100 for the full control effect; potency is read from the fitted curve at half-maximal effect.
SMILES,Potency,"max response, negative = inhibition"
CC(C)C1C(=O)N(Cc2cn(CCC3OCCO3)nn2)CCS(=O)(=O)N1Cc1ccc(-c2ccccc2C(F)(F)F)cc1 (stereo not given),,0.333% (inactive)
Cc1ccc(NN=Nc2nc3c([nH]2)c(=O)n(C)c(=O)n3C)cc1,23.8 µM (active),
CC1Cc2ccccc2N1C(=O)CSc1nnc(C2CC2)n1C (stereo not given),21.2 µM (active),
CCOC(=O)c1cc(-c2sc(NC(=O)c3ccccc3)nc2C)n(-c2ccc(Br)cc2)n1,,-6.87% (inactive)
COc1cc(/C=N/O)cc(Br)c1OS(=O)(=O)c1ccc(C)cc1,,4.61% (inactive)
C=CCOc1ccc(/C=N/n2cncn2)cc1OC,,-1.5% (inactive)
CC(=O)Nc1cccc(/C(C)=N/NC(=O)c2c(-c3ccccc3Cl)noc2C)c1,,-10.9% (inactive)
CCOc1ccc(NS(=O)(=O)c2ccc(C(=O)NCC3CCCO3)cc2)cc1 (stereo not given),,1.53% (inactive)
Cn1c2c(c(=O)n(C)c1=O)C(c1cccc(F)c1)C(C#N)=C(N)O2 (stereo not given),,-22.7% (inactive)
O=C(C[C@H]1CC[C@@H](NC(=O)c2ccncc2)[C@@H](CO)O1)NCC1CC1,,-5.23% (inactive)
CCOc1ccc(S(=O)(=O)NCCC(=O)NNC(=O)c2ccc(F)cc2)cc1,,-14.6% (inactive)
C[C@H](NC(=O)[C@@H]1CCCN1C(=O)[C@@H]1CCCN1C(=O)c1ccccc1)c1ccccc1,,-0.0066% (inactive)
CCc1nc2ccc(C(=O)N(C)Cc3ccco3)cn2c1N(C)C(=O)Cc1ccccc1,,-2.7% (inactive)
CCNC(=S)Nc1ccc2c(c1)c(=O)n(C)n2Cc1ccc(Cl)cc1,21.2 µM (active),
CC(=O)Nc1ccc(C=Cc2ccc([N+](=O)[O-])cc2)cc1,,-17.4% (inactive)
Cc1ccc(NC(=O)Cc2nnc(SCC(=O)Nc3nncs3)n2C)cc1,,-3.59% (inactive)
Nc1nc(SCC(=O)NNc2c(Cl)cc(Cl)cc2Cl)n[nH]1,18.9 µM (active),
CC1(Oc2ccccc2-c2ccno2)CCN(Cc2ccc(-c3ccccc3)o2)C1 (stereo not given),,-2.77% (inactive)
O=C(c1ccccc1Oc1ccccc1)N1CCN(c2ccc(F)cc2)CC1,26.7 µM (active),
O=c1[nH]c2ccccc2n1C1CCN(CCOc2ccccc2)CC1,,0.342% (inactive)
O=S(=O)(Nc1ccc2nc(N3CCOCC3)sc2c1)c1ccccc1,,-10.1% (inactive)
O=C1CSC(=S)N1/N=C/c1ccc(O)c([N+](=O)[O-])c1,23.8 µM (active),
Cc1ccc(S(=O)(=O)N2CC[C@H]3[C@@H](C2)C(=O)C[C@@H](c2ccccc2)N3S(=O)(=O)c2ccc(C)cc2)cc1,,-5.58% (inactive)
Cc1ccc2nc(-c3ccccc3)c(CC3CCCCC3)n2c1,,-7.91% (inactive)
COc1ccc(C(=O)NCC(=O)N/N=C/c2cccnc2)cc1,,-5.97% (inactive)
